Measurements: paper PMC12136788
Whole data set: some 5,800 sequences, median “enrichment r” near 0.68, cut for the highest 2% near 11. The list comes from a sample in which the highest values are over-represented; it also holds similar and randomly drawn sequences.

T1: UNK ZnF1-6 (called full-length) (human, UniProt Q9C0B0 30-357)
T1 sequence: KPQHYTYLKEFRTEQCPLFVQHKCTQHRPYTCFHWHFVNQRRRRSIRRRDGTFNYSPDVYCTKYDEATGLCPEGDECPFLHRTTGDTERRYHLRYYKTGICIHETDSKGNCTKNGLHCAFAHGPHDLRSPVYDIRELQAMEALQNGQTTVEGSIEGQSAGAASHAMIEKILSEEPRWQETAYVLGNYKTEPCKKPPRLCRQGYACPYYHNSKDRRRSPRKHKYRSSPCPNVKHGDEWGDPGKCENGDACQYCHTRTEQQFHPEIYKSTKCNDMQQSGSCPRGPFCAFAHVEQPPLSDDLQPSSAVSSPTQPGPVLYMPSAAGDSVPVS

B1: chr8:73046310:73046411:+|3pUTR|ENSG00000147601|msi1|FALSE|unique (ssRNA)
RNA: GGGAGUUCUACAGUCCGACGAUCUUGUAUUCUUUAAGAACCUUAUUUUGAUAAAAUGUAAAUUUGUUGAACCCUGCCACAUUUAGUAUCCCCACCCCCAAAUCCUGUUCCAAUGAAAAAAUUAAAACCUGAUACGAAAAAAAACAACAGAGGAUUGAGCAUCA
B2: chr2:96301550:96301651:-|CDS|ENSG00000144028|msi1|FALSE|unique (ssRNA)
RNA: GGGAGUUCUACAGUCCGACGAUCAAGGCGAAAGGAGAUUGACCUGCUGCUGGGUCAAACAGAUGAUACCAGAUACCAUGUGCUAGUGAACCUGGGCAAAAAGAUCACAGACUAUGGUGGAGAUAAGGAAAUCCAAAAUAUGGGCAACAGAGGAUUGAGCAUCA
B3: chr7:76302746:76302847:+|CDS|ENSG00000106211|unk|total|mutant (ssRNA)
RNA: GGGAGUUCUACAGUCCGACGAUCGUCCCCUUCUCGCUCCUGCGGGGCCCCAGCUGGGACCCCUUCCGCGACUGGUACCCGCACCGCCGCCUCUUCGACCAGGCCUUCGGGCUGCCCCGGCUGCCGGAGGAGUGGUCGCAGUGGCAACAGAGGAUUGAGCAUCA
B4: chr7:56101660:56101848:-|3pUTR|ENSG00000106153|msi1|total|mutant (ssRNA)
RNA: GGGAGUUCUACAGUCCGACGAUCUGGAGAGAUGGAAAAUCAGCUCUCAUAACUAAGUUAAUUCCGUAUAAAAACCGAAUUGACCGUGAGGGUAUAAAGUGUAACCAUCAGUUAAACCUCUCCUGUCAUUCCUGGCUUCCUUGCCAACAGAGGAUUGAGCAUCA
B5: chr11:2928445:2928542:-|3pUTR|ENSG00000181649|msi1_unk|FALSE|overlapping (ssRNA)
RNA: GGGAGUUCUACAGUCCGACGAUCAUUGGACUAUCUAAUAUCUAUGUAUUUAUUUCGCUGGUUCUUUGUAGUCACAUAUUUUAUAGUCUUAAUAUCUUGUUUUUGCAUCACUGUGCCCAUUGCAAAUAAAUCACUUGGCCAGUUCAACAGAGGAUUGAGCAUCA
B6: ENSG00000070961:be:win_1401|CDS|ENSG00000070961|bound_else_gene|NA|bound_elsewhere_windowed (ssRNA)
RNA: GGGAGUUCUACAGUCCGACGAUCAAAUGCUACAGCUAUUUGUUCAGAUAAAACAGGAACUUUGACAAUGAACAGAAUGACAGUCGUUCAAGCUUACAUAAAUGAAAAACAUUAUAAAAAGGUUCCUGAACCAGAAGCUAUUCCCAACAGAGGAUUGAGCAUCA

What follows are binders tested against T1, UNK ZnF1-6 (called full-length) (assay: nsRBNS (natural sequence RNA bind-n-seq); RBNS binding buffer (assumed for nsRBNS): 25 mM Tris pH 7.5, 150 mM KCl, 3 mM MgCl2, 0.01% Triton X-100, 500 ug/ml BSA, 20 U/ml SUPERase-In, 4 C; UNK is unkempt and MSI1 is Musashi-1; names of the RNAs are library labels; protein concentration not given here; high values mean tight binding).

Question: Which binding signal does the source give for B1 here?
Answer: 2.26 enrichment R

Question: For B2, which binding signal is on record?
Answer: 0.578 enrichment R

Question: How did the binding signal turn out when B3 was run?
Answer: 2.16 enrichment R

Question: B4 was tested. Which binding signal did it give?
Answer: 0.253 enrichment R

Question: For B5, which binding signal is on record?
Answer: 5.74 enrichment R

Question: For B6, which binding signal is on record?
Answer: 0.274 enrichment R
